Pf Dd2 inh: qHTS Primary assay for Inhibitors of Plasmodium falciparum Dd2 growth in vitro | Potency, µM (series often up to 28.9 µM), without a hit: at the top dose activity, negative = inhibition, hits mostly inhibitors | P. falciparum Dd2 growth, SYBR Green, 72 h | actives 4.3% (n = 120,000) | AID 1347417, 2020; active means well fitted inhibition curve with a large enough effect;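 further: plate controls were DMSO vehicle for no effect and reference drug for full effect; nearly all actives have a fitted effect of over 65% in size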
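Readout: SYBR Green fluorescence, 485 nm excitation, 535 nm emission, after ~16 h lysis at 37C. Before that, Dd2-infected red cells (2.5% hematocrit) grew 72 h with compound, 29 uM top final concentration.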
Numbers without * were called inactive; i = inactive; [ ] = remark or other dose. This excerpt belongs to a sample that is enriched for hits. Potency means the concentration at half of the fitted maximal effect.

SMILES	Pf Dd2 inh
CCOC(=O)C1CCN(C(=O)c2nn(-c3ccc(OC)c(Cl)c3)c(=O)c3c2c2ccccc2n3C)CC1	11µM*
COc1ccc(C(=O)N2CCN(C(=O)COc3ccccc3)CC2)cc1OC	12%
CCc1ccccc1NC(=O)CN1C(=O)c2cccnc2Oc2ccc(Cl)cc21	-16%
CC(C)n1nc(OC(C)(C)C(=O)Nc2ccccn2)c2cc(CN3CCOCC3)ccc21	0%[44.1 µM]
COc1cccc(CC(=O)N2CCCN(S(C)(=O)=O)C(c3ccccc3)CC(=O)NCC2)c1 (configuration not stated)	-11%
O=C(C1CCc2ncc(-c3ccsc3)n2C1)N1CCN(c2ccccn2)CC1 (configuration not stated)	i
O=C(Cc1ccc(F)cc1)Nc1cccc(-c2nc3cccnc3s2)c1	1%
COc1ccc(C2(C(=O)NC3CCc4n[nH]c(=O)n4CC3)CC2)cc1 (configuration not stated)	12%
Cn1ccc(NC(=O)[C@@H]2C[C@@H](c3ccc(F)cc3)N(Cc3ccccc3)C2)n1	13µM*
Cn1cc(-c2ccccc2F)c2nc(COc3ccc(C(=O)O)cc3)cn2c1=O	-14%[44.1 µM]
COc1ccc(CCNC(=O)C2CC(=O)N(CCc3ccccc3)C2)cc1OC (configuration not stated)	70%
O=C(CCc1cc2n(n1)CCCNC2)N[C@H]1CCC[C@H]1Cc1ccc(F)cc1	-23%
c1ccc2c(Cc3nnc([C@H]4CCN(CC5CC5)C4)o3)c[nH]c2c1	i
Cc1ccc(NS(=O)(=O)c2ccc3[nH]c4c(c3c2)CCCC4)cc1N(C)C	i
CN(C)C[C@H]1C[C@@H](CO)CN(C(=O)c2cc(-c3ccccc3F)n[nH]2)C1	12%
COC[C@@H]1CN(Cc2ccncc2F)C[C@H]1c1nc(C)no1	11%
CCC(Cc1ccccc1)NC(=O)c1cccc(Nc2nc3ccccc3nc2-n2nc(C)cc2C)c1 (configuration not stated)	5%
COC(=O)c1ccccc1S(=O)(=O)N1CCN2C(=O)CNC(=O)C2C1 (configuration not stated)	-7%
Cc1ccc(NC(=O)Cn2c(=O)n(Cc3ccc(C(=O)NCc4ccc5c(c4)OCO5)cc3)c(=O)c3ccccc32)cc1	8.9µM*
CCc1ccc(C(=O)NC2CCN(c3cc(-c4ccc(OC)cc4)[nH]n3)C2)cc1 (configuration not stated)	i
NC(=O)c1ccc(-c2nc3c([nH]2)CN(c2ncnc4ccsc24)CC3)cc1	10µM*
COCC(=O)N1CCCC(c2cc(N3CCCC3)nc(C)n2)C1 (configuration not stated)	20%
CN1CC(=O)N(C2CCNCC2)Cc2c(NCCCO)ncnc21	-3%
COCC(=O)N1CCC([C@H]2[C@@H](OC)C(=O)N2C(C)C)CC1	24%
O=C1C(OCC2CC2)C2(CCCCC2)N1C1CCN(Cc2cccnc2)CC1 (configuration not stated)	8.9µM*
SMILES	Pf Dd2 inh
COCCNC(=O)[C@@H]1Cc2cn(Cc3cccnc3)c3cccc(c23)[C@H](CC(C)C)N1	11µM*
O=C(Cc1ccccc1F)N1C[C@@H](CO)[C@H](c2ccccn2)C1	20%
Cc1ccc(-n2ncc(C(=O)N3CCN(c4ccccn4)CC3)c2C2CCN(C(=O)OC(C)(C)C)CC2)cc1	18%
Cc1cc(C(=O)N2c3ccccc3CC2c2nnc(C3CC3)o2)nn1C (configuration not stated)	i
CNC(=O)N1CCC(Cc2noc(C3CCOCC3)n2)C1 (configuration not stated)	2%
CC1=C(C(=O)OC2CCCCCC2)C(c2c(F)cccc2Cl)CC(=O)N1 (configuration not stated)	-14%
O=C(NC1CCCC1)N1CCCCC12Cc1ccccc1NC2=O (configuration not stated)	-2%[44.1 µM]
CC(NC(=O)c1cc2sccc2n1Cc1ccc(F)cc1)c1ccccc1 (configuration not stated)	i
COC[C@@H]1CN(Cc2cnn(C(C)C)c2)C[C@H]1c1nc(C2CC2)no1	-8%
COc1cc(OC)cc(-c2nc3nc(C)c(CCC(=O)NCCC(C)C)c(C)n3n2)c1	43%
CCOc1ccc(CNC(=O)c2cc3c(=O)n(C)c4ccccc4c3s2)cc1	13%
Cc1cccc(Nc2nnc(-c3ccc(C)c(S(=O)(=O)N4CCN(C)CC4)c3)c3ccccc23)c1	10µM*
CC(C)(C)OC(=O)N1CCC(c2c(C(=O)NCc3ccccc3)cnn2-c2cccc(F)c2)CC1	10µM*
O=C(Cn1nnnc1-c1ccccc1F)Nc1ccc(OC(F)(F)F)cc1	i
O=C(C1CCCC1)N1CCN(c2cc(-c3ccc(Cl)cc3)[nH]n2)CC1	i
Cc1ccccc1CNC(=O)CCCn1ncn2c(cc3occc32)c1=O	-1%
CCOC(=O)C1=C(CNCc2ccc(Cl)cc2)NC(=O)NC1c1ccccc1 (configuration not stated)	-8%
COCC1CN(C2CCC2)CC12CCN(C(=O)c1cccs1)CC2 (configuration not stated)	-11%
CC(C)CN(Cc1cnn(C)c1)C(=O)C1CCC(=O)N(CC2CCCCC2)C1 (configuration not stated)	-4%
Cc1cn2c(=O)cc(COc3ccccc3NC(=O)c3ccco3)nc2s1	28%
COCCOCC(=O)N1CCCCCNC(=O)[C@@H]2CCCC[C@@H]21	18%
O=C(NCC1CC1)c1cc2cn(C3CC3)cc2s1	i
COCCN1C(=O)c2ccccc2C(C(=O)Nc2cccc(NC(C)=O)c2)C12CCCCC2 (configuration not stated)	i
Cc1sc2ncnc(N3CCCN(C(=O)c4ccoc4)CC3)c2c1C	-10%
Cc1nc2ccccc2n1CCc1nc2c3ccccc3nc(SCC(=O)Nc3cccc(C(F)(F)F)c3)n2n1	i
SMILES	Pf Dd2 inh
COc1ccc(-c2nc(CN3CCN(CCO)CC3)c(C)o2)c2ccccc12	11µM*
CCC(CC)C(=O)N1CCC2(CC1)NCc1ccccc1-n1ccnc12	40%[5.79 µM]
Cn1cc(CC(=O)N2CCCCC(N)C2)c2ccccc21 (configuration not stated)	-4%
Cc1ccccc1S(=O)(=O)N1CCCC(CCC(=O)Nc2cccc(Cl)c2)C1 (configuration not stated)	13µM*
Cc1ncoc1C(=O)N1CCOc2ccc(CCC(N)=O)cc2C1	-6%
O=C(Cc1ccccc1Cl)N1CC(c2nc(Cc3ccccc3)no2)C1	-10%
O=C(NCc1cccs1)c1noc(-c2ccc(F)cc2)n1	i
COc1ccc(N2Cc3c(NCCc4ccccn4)ncnc3N(C)CC2=O)cc1	5%
CC(C)c1ccc(NC(=O)O[C@@H]2CO[C@H]3[C@@H]2OC[C@@H]3NS(=O)(=O)c2cccs2)cc1	2.2µM*
CCN(CC)C(=O)c1ccc(Nc2nnc(-c3ccc(C)c(S(=O)(=O)NC)c3)c3ccccc23)cc1	3.2µM*
Cn1cc(-c2cnc3[nH]cc(CC(=O)NCc4ccncc4)c3c2)cn1	4µM*
Cc1noc(-c2ccn3c(CNC(=O)COc4ccc(F)cc4)nnc3c2)n1	-10%
O=C(CCC1CCN(S(=O)(=O)c2ccccc2F)CC1)NCCCN1CCOCC1	-16%
COc1ccc(Nc2nc3c(S(=O)(=O)c4ccccc4)nnn3c3ccsc23)cc1OC	37%
Cc1ccc([S+](=O)([O-])N2CCC(c3nn(C)c(=O)[nH]3)CC2)cc1	-4%
Cc1cc(CN2CCc3n[nH]c(=O)n3CC2)n(C)n1	i

Compound activity from PubChem BioAssay.
